Source: PubChem BioAssay (NCATS)
Calls of active or inactive are those of the source. Calls follow the shape of the dose curve; as a rule, active = well fitted curve in the direction sought with a large enough effect (not every such curve was filed as active); inconclusive = small, poorly fitted or top-dose-only effect, or effect the other way, or another doubt; inactive = no such curve, though single readings can be large or run the other way.

What follows are molecules tested against Pyruvate kinase PKM (Homo sapiens) (UniProt P14618) (assay: qHTS Assay for Activators of Human Muscle Pyruvate Kinase (AID 954;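 also: 0% = uninhibited enzyme and -100% = no enzyme or full thiadiazolimine inhibition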)). Conditions: purified human muscle pyruvate kinase, luciferase-coupled luminescence, 1 h; series mostly up to 57.5 µM; activity change, negative = inhibition: at the top concentration.
Sequence of Pyruvate kinase PKM (Homo sapiens) (P14618 whole entry, looked up): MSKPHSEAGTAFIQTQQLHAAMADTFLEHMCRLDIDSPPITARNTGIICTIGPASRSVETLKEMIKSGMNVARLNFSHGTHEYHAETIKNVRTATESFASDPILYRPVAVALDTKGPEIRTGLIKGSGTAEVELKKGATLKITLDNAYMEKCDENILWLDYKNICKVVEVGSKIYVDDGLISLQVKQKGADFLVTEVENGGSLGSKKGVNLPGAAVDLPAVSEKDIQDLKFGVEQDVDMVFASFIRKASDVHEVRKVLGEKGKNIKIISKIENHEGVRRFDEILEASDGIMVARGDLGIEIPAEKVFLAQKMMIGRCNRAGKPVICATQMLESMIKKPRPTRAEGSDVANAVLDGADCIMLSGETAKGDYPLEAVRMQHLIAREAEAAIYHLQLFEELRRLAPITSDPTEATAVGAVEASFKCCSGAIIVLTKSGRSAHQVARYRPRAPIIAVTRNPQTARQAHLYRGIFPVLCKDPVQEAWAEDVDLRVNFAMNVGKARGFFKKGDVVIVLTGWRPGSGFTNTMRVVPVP
Method: NIH Molecular Libraries Screening Centers Network [MLSCN]
NIH Chemical Genomics Center [NCGC]
Wael M. Rabeh, Lyudmila Nedyalkova and Hee-Wan Park [Structural Genomics Consortium, 100 College St. Toronto, Ontario, Canada]
Human pyruvate kinase muscle 2 enzyme was supplied as a highly purified (>95% pure) preparation by the Structural Genomics Consortium in Toronto (Ontario, Canada) and was assayed for its ability to generate ATP from ADP using phosphoenolpyruvate (PEP) as a substrate. ATP generation was detected in a coupled reaction by luciferase-mediated luminescence, an ATP-dependent process. Pyruvate kinase substrates, PEP and ADP, were present in the assay at Km and approximately […]-fold below Km respectively. The enzyme was assayed at an intermediate level of activity to screen for inhibitors and activators.
NCGC Assay Protocol Summary:
Three uL of substrate mix (final concentration, 50 mM imidazole pH 7.2, 50 mM KCl, 7 mM MgCl2, 0.5 mM PEP, 0.1 mM ADP, 0.01% Tween 20, 0.05% BSA) was dispensed into 1536 well plates. 23 nL of compound were delivered by a pin tool and 1 uL of enzyme mix (final concentration, 0.1 nM pyruvate kinase, 50 mM imidazole pH 7.2, 0.05% BSA) was added. Plates were incubated at room temperature for 1 hour. Two uL of detection and kinase stop mix (PKLight, Cambrex) was added, the plates centrifuged, and luminescence read by a ViewLux (Perkin Elmer) at 5 second exposure/plate. Data were normalized to the uninhibited and AC100 inhibition (no enzyme or 110 uM N-methyl-2,3-diphenyl-1,2,4-thiadiazol-5-imine; CID: 682802; LOPAC-S-4063). To monitor activation, 0.3 nM pyruvate kinase was included in one control column.

Row | SMILES | activity change, negative = inhibition | outcome
1 | CC(C)[C@@]1(NC(=O)[C@@H]2C[C@H]3c4cccc5[nH]cc(c45)C[C@@H]3N(C)C2)O[C@@]2(O)[C@H]3CCCN3C(=O)[C@H](Cc3ccccc3)N2C1=O | -3.3% (inactive) | –
2 | CNc1ccc2oc(C[C@H]3O[C@]4(CC[C@H]3C)O[C@H]([C@H](C)C(=O)c3ccc[nH]3)[C@H](C)C[C@H]4C)nc2c1C(=O)O | 6.66% (inactive) | –
3 | Oc1ccc2c3c1O[C@H]1c4[nH]c5ccccc5c4C[C@]4(O)[C@H](C2)N(CC2CC2)CC[C@@]314 | -29.2% (inactive) | –
4 | CN(C(=O)Cc1ccc(Cl)c(Cl)c1)[C@@H](CN1CCCC1)c1cccc(OCC(=O)O)c1 | -16.5% (inactive) | –
5 | N[C@H](CCP(=O)(O)O)C(=O)O | -10.6% (inactive) | –
6 | C[C@H](N)Cc1cnc[nH]1 | -23.5% (inactive) | –
7 | COC(=O)c1cc2c(cn1)[nH]c1ccccc12 | -43.1% (inactive) | –
8 | C=CCN1CC[C@@]23c4c5ccc(O)c4O[C@H]2/C(=N\N=C2/CC[C@@]4(O)[C@H]6Cc7ccc(O)c8c7[C@@]4(CCN6CC=C)[C@@H]2O8)CC[C@]3(O)[C@@H]1C5 | 7.59% (inactive) | –
9 | CC[C@]1(C2=NCCN2)Cc2ccccc2O1 | -30.7% (inactive) | –
10 | NC[C@H](CP(=O)(O)O)c1ccc(Cl)cc1 | -4.81% (inactive) | –
11 | N[C@@H](Cn1cc(I)c(=O)[nH]c1=O)C(=O)O | -9.15% (inactive) | –
12 | C[C@@H](Cc1ccc(OCC(=O)O)cc1)NC[C@H](O)c1cccc(Cl)c1 | -5.05% (inactive) | –
13 | COc1ccc2[nH]cc(CCN(C)C)c2c1 | -6.37% (inactive) | –
14 | C=C(C)[C@H]1CN[C@H](C(=O)O)[C@@H]1CC(=O)O | -20.3% (inactive) | –
15 | CN1[C@@H]2CC[C@H]1CC(O[C@@H](c1ccccc1)c1ccc(Cl)cc1)C2 (stereo not given in full) | -15.4% (inactive) | –
16 | N[C@H](C(=O)O)c1cc(=O)[nH]o1 | -11.6% (inactive) | –
17 | Oc1ccc2c3c1O[C@H]1c4oc5ccccc5c4C[C@]4(O)[C@H](C2)N(CC2CC2)CC[C@@]314 | -30.4% (inactive) | –
18 | COC(=O)N1CCN(C(=O)Cc2ccc(Cl)c(Cl)c2)[C@H](CN2CCCC2)C1 | -7.06% (inactive) | –
19 | N#CC(C#N)=Cc1ccc([N+](=O)[O-])c(O)c1 | 0.043% (inactive) | –
20 | CCOC(=O)c1ncn2c1[C@H]1CCCN1C(=O)c1cc(OC)ccc1-2 | -9.1% (inactive) | –

Row | SMILES | activity change, negative = inhibition | outcome
21 | Cc1o[nH]c(=O)c1C[C@H](N)C(=O)O | -2.22% (inactive) | –
22 | CN1C(=O)CCS(=O)(=O)[C@H]1c1ccc(Cl)cc1 | -10.8% (inactive) | –
23 | N[C@H](CCCCCP(=O)(O)O)C(=O)O | – | inactive
24 | CP(=O)(O)CCCN | -18.8% (inactive) | –
25 | N[C@H](CP(=O)(O)O)C(=O)O | 1.8% (inactive) | –
26 | N[C@@]1(C(=O)O)CC[C@H](C(=O)O)C1 | -19.7% (inactive) | –
27 | CN1CCN(c2ccc3ccccc3n2)CC1 | -17.1% (inactive) | –
28 | C=CCN1CCC2(C)c3cc(O)ccc3C[C@H]1[C@H]2C | – | inactive
29 | COc1ccc(CNC(=O)/C=C\c2ccc3[nH]cc(CCN(C)C)c3c2)cc1 | -5.24% (inactive) | –
30 | CC(C)(C)c1o[nH]c(=O)c1C[C@H](N)C(=O)O | -18.8% (inactive) | –
31 | C[C@H](N)Cc1c[nH]c2ccc(O)cc12 | -4.98% (inactive) | –
32 | c1ccc2c(c1)OC[C@@H](C1=NCCN1)O2 | -9.42% (inactive) | –
33 | COc1ccc(CCN)cc1O | -7.69% (inactive) | –
34 | C[C@H](N)Cc1c[nH]c2ccc(OCc3cccs3)cc12 | -27% (inactive) | –
35 | COc1cc(CCN)ccc1O | -4.58% (inactive) | –
36 | O=C(Cc1ccc(Cl)c(Cl)c1)N1CCCC[C@H]1CN1CCCC1 | -7.71% (inactive) | –
37 | COc1ccc(-n2nc(C(F)(F)F)cc2-c2ccc(Cl)cc2)cc1 | -21.2% (inactive) | –
38 | C/C(O)=C(/C#N)C(=O)Nc1cc(Br)ccc1Br | -38.5% (inactive) | –
39 | CN1CC[C@@]23CCCC[C@@H]2[C@@H]1Cc1ccc(O)cc13 | -19.7% (inactive) | –
40 | O=C1NCN(c2ccccc2)C12CCN(C[C@H]1COc3ccccc3O1)CC2 | -3.47% (inactive) | –
